Results reported in PubChem BioAssay (NCATS).
Results filed as inconclusive are left out. Where a call stands in place of a potency, no number is given. Calls of active or inactive are those of the source. Calls follow the shape of the dose curve; as a rule, active = well fitted inhibition curve with a large enough effect; inconclusive = small, poorly fitted or top-dose-only effect; inactive = no such curve, though single readings can be large or run the other way.

Tests used:
[1] = system: Zika virus NS2B-NS3 protease (unlinked complex); test: Primary screen GU Rhodamine qHTS for Zika virus inhibitors: Unlinked NS2B-NS3 protease assay (AID 1347159); also: nearly all actives have a fitted effect of over 60% in size; also: potency is read from the fitted curve at half-maximal effect
Summary of the method: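 In dose–response format, inhibition of unlinked protease (25 nM) was measured with 1.5 microM bis-peptide Rhodamine110 substrate. Aprotinin served as the intraplate control.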

[2] = system: Zika virus NS2B-NS3 protease (linked construct); test: Primary screen NINDS Rhodamine qHTS for Zika virus inhibitors (AID 1347160); also: nearly all actives have a fitted effect of over 55% in size
Summary of the method: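 Each compound, titrated, sat 15 min with 25 nM linked protease before 1.5 microM Rhodamine110 substrate went in. Fluorescence gain over the next 15 min, in pH 8.0 Tris with Tween 20, gave Hill-fitted curves.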

Compound	Potency [1]	Potency [2]
CCC(C)C(=O)OC1CC(O)C23C4OCC5(C(O)CC2C1(C)C(O)O4)C3C(=O)C(O)C1(C)C(O)(c2ccoc2)CC2OC251 (stereo not given)	inactive	inactive
C=C1CC2C(C)(CCC(=O)O)C(C(C)(C)O)CCC2(C)C2C(=O)OC(C)(C(=O)OC)C(=O)C12C (stereo not given)	inactive	inactive
CN1CCC(Nc2nc(Nc3ccc(Oc4ccccc4)cc3)c3c(=O)[nH]cc(Br)c3n2)CC1	inactive	inactive
CCC1=CC2CN(C1)Cc1c([nH]c3ccccc13)[C@@](C(=O)OC)(c1cc3c(cc1OC)N(C)[C@H]1[C@@](O)(C(=O)OC)[C@H](OC(C)=O)[C@]4(CC)C=CCN5CC[C@]31[C@@H]54)C2 (stereo not given in full)	inactive	inactive
Cc1cnc(NC(=O)Nc2cc(Br)c(C)cc2OCC2CNCCO2)cn1 (stereo not given)	inactive	inactive
COc1c2c(c(C)c3c1C(=O)OC3)O[C@@]1(C)CC(O)C(C(C)(C)O)[C@](C)(CCC(=O)O)[C@H]1C2 (stereo not given in full)	inactive	inactive
CC1CC(=O)C2=C(CCC3(O)C(O)c4c(O)cccc4C(=O)C23O)C1 (stereo not given)	inactive	inactive
CO[C@@H](C)Cn1c(=O)n(C)c2cnc3ccc(-c4cncc(C(C)(C)O)c4)cc3c21	inactive	inactive
c1ccc(-c2ncc(CN3CCN(c4ncccn4)CC3)[nH]2)cc1	inactive	inactive
COc1c2ccoc2cc2oc(CO[C@@H]3O[C@H](CO)[C@@H](O)[C@H](O)[C@H]3O)cc(=O)c12	inactive	inactive
O=C(COc1cccc2c(=O)[nH]ccc12)c1ccccc1	inactive	inactive
COC(=O)c1cc(OC)c(O[C@@H]2O[C@@H](C)[C@H](O)[C@@H](O)[C@H]2O)c(OC)c1	inactive	inactive
C[C@@H]1CCC2C(C)(C)[C@H](O)CC[C@]2(C)[C@@]12Cc1c(O)cc3c(c1O2)CNC3=O (stereo not given in full)	inactive	inactive
CO[C@H]1/C=C\O[C@@]2(C)Oc3c(C)c(O)c4c(O)c(c5c(nc6cc(C)ccn65)c4c3C2=O)NC(=O)/C(C)=C\C=C/[C@H](C)[C@H](O)[C@@H](C)[C@@H](O)[C@@H](C)[C@H](OC(C)=O)[C@@H]1C	inactive	inactive
CCCCc1ccc(C(=O)Nc2cc(-c3ccc(Cl)cc3)nn2-c2ccc(Cl)cc2)cc1	39.8 µM (active)	inactive
COc1cc(N)c(Cl)cc1C(=O)NC[C@@H]1CCN2CCC[C@@H]12	inactive	inactive
CC(=O)OC[C@]12[C@H](OC(C)=O)C(=O)[C@@H]3[C@@H](OC(C)=O)[C@@]14O[C@@]3(C)COC(=O)c1cccnc1[C@@H](C)[C@H](C)C(=O)O[C@@H]([C@H](O)[C@@H]2OC(C)=O)[C@]4(C)O	inactive	inactive
O=C1CCC(c2ccccc2)(C2CCN(Cc3ccc(I)cc3)CC2)C(=O)N1 (stereo not given)	inactive	inactive
CO[C@H]1O[C@@H]2O[C@]3(C)CC[C@H]4[C@H](C)CC[C@@H]([C@H]1C)[C@@]24OO3	inactive	inactive
COc1cc(N2CCOCC2)ccc1Nc1ncc(Cl)c(Nc2ccccc2NS(C)(=O)=O)n1	inactive	inactive
Cn1nc(C(C)(C)C)cc1C(=O)NC(Cc1cccc(Cl)c1)C(=O)NCC#N (stereo not given)	inactive	inactive
C=C1CC[C@H]2[C@@](C)(CCC(O)[C@@]2(C)CO)[C@@H]1CCC1=CCOC1=O (stereo not given in full)	inactive	inactive
CC(O)(CC(=O)O)CC(=O)OCc1ccc(O[C@@H]2O[C@H](CO)[C@@H](O)[C@H](O)[C@H]2O)cc1 (stereo not given in full)	inactive	inactive
C[C@@H]1N[C@H]2N(C1=O)c1ccccc1[C@@]2(O)C[C@@H]1C(=O)N[C@@H](C)c2nc3ccccc3c(=O)n21	inactive	inactive
C[C@@H]1CC[C@]2(C(=O)OC3OC(CO)C(O)C(O)C3O)CC[C@]3(C)C(=CCC4[C@@]5(C)CC[C@H](O)[C@](C)(C(=O)O)C5CC[C@]43C)C2[C@]1(C)O (stereo not given in full)	inactive	inactive
COc1ccc(-c2ccc3c(N4CCOCC4)nc(N4CC(C)OC(C)C4)nc3n2)cc1CO (stereo not given)	inactive	inactive
CCOC(=O)c1sc(NC(=O)[C@H](C(C)C)n2c(=O)[nH]c3ccccc3c2=O)nc1C	inactive	inactive
COC(=O)c1cc(OC)cc(OC)c1C(=O)c1c(OC)cc2c(c1O)C1CCCC(C)(O2)O1 (stereo not given)	inactive	inactive
CCOCc1nc2c(N)nc3ccccc3c2n1CC(C)(C)O	inactive	inactive
COc1cc(C2Oc3c(OC)cc(CCCO)cc3C2CO)ccc1O[C@H]1O[C@H](C)[C@@H](O)[C@H](O)[C@@H]1O (stereo not given in full)	inactive	inactive
